Data: PubChem BioAssay AID2685 (National Center for Advancing Translational Sciences (NCATS), 2010)
Values joined by “and” are separate entries in the source; they are usually repeats but may differ in a detail not shown here. Identical values can stand only once. Out of some 320,000 compounds screened, about 2,100 (0.66%) were called active. Another 53% or so got no clear call; they are omitted. This is one part of a sample in which actives are shown more often than they occur. Calls come from the whole dose curve; as a rule, active = well fitted inhibition curve with a large enough effect in the signal ratio, with a control signal flat (not every such curve was filed as active); inconclusive = small, poorly fitted or top-dose-only effect, or effect the other way, or a change in a side signal; inactive = flat fitted curve, though single readings scatter; the % refers to the signal ratio.

assay: qHTS Assay for Lipid Storage Modulators in Drosophila S3 Cells; conditions: BODIPY lipid droplet fluorescence, 18-24 h, cells fed with added oleic acid; cell number change: measured here: cell count max response; series mostly up to 46.1 µM; lipid storage change, negative = inhibition: at the top concentration;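 for cell number change: cells counted by Cell Tracker Red CMTPX staining in the red channel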; for lipid storage change, negative = inhibition: % is set by controls: 0 for no effect and ±100 for the full control effect
Procedure, shortened: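 Drosophila S3 cells loaded with oleic acid (400 uM, as added) and compounds at several concentrations; lipid droplets imaged by 488-nm laser-scanning cytometry, 500–530 nm intensity and object ratio to cell channel. Percent activity normalized to 20 uM Triacsin C.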
Potency is the fitted concentration of half-maximal effect.

SMILES | lipid storage change, negative = inhibition | cell number change [%] | Potency | outcome
O=C(C1=C(O)C(=O)N(c2ncccn2)C1c1cccc(Cl)c1)c1ccco1 (stereo not drawn) |  | 5.29 | 6.51 µM (active) | 
Cc1ccc(C(=O)C[n+]2cc(Br)cc(Br)c2)cc1[N+](=O)[O-] | 6.01% (inactive) | 11.3 |  | 
Cc1cccn2c(=O)c3cc(C(=O)NCCCN4CCCC4=O)n(C)c3nc12 |  |  |  | inactive
O=C1/C(=C/c2ccc(Cl)cc2)SC(=S)N1CCC(=O)N1CCCCC1CCO (stereo not drawn) |  | -22.1 |  | inactive
COC(=O)c1ccc(COc2cc([N+](=O)[O-])cc3cccnc23)o1 | -4.43% (inactive) | 5.31 |  | 
CCN1CCN(Cc2ccc(NC(=O)c3ccc(C)c(NC(=O)c4ccnnc4)c3)cc2C(F)(F)F)CC1 |  |  |  | inactive
O=C(Nc1c(Cl)ccc2nsnc12)c1ccc([N+](=O)[O-])o1 |  | 11.1 |  | inactive
Cc1cc(=O)n2nc(N3CCCC(C(=O)NCc4cccc(Br)c4)C3)sc2n1 (stereo not drawn) |  |  |  | inactive
Fc1ccc(-c2ccc(/C=N/n3cnnc3)o2)cc1 |  | -15.7 | 10.3 µM (active) | 
Cc1ccc(NC(=O)CSc2nnc(-c3ccncc3)s2)cc1 | 37.9% (inactive) | 5.56 |  | 
CN1CCCN(C(=O)c2ccccc2Cl)CC1 | -22.4% (inactive) | -6.61 |  | 
CCOC(=O)C1CCCN(C(=O)c2ccc3nc(-c4cccc(OC)c4)oc3c2)C1 (stereo not drawn) | -19.1% (inactive) | 6.9 |  | 
Cc1ccc(-c2csc(NC(=O)c3cccc(S(=O)(=O)N4CCN(C)CC4)c3)n2)cc1 |  | 13 |  | inactive
Cc1cc(C(=O)N/N=C/c2c(CO)cnc(C)c2O)c2ccccc2n1 |  | -19.9 | 5.17 µM (active) | 
O=C(Nc1cccc(F)c1)c1c(F)c(F)c(F)c(F)c1F |  |  |  | inactive
CN1/C(=C/C=C(/C#N)C(N)=O)C(C)(C)c2ccccc21 | -1.55% (inactive) | 13.2 |  | 
O=C(Nc1cccc(C(F)(F)F)c1)c1cc(-c2ccco2)on1 | 26.8% (inactive) | 7.92 |  | 
COc1ccccc1OCC(=O)Nc1ccc(Cl)cc1 | -1.36% (inactive) | -13.6 |  | 
CCn1c(CCNC(=O)c2ccco2)nc2ccccc21 | 2.45% (inactive) | -11.3 |  | 
CC(C)CN(CC(C)C)S(=O)(=O)N1CCC(C(=O)NCc2ccco2)CC1 | 2.25% (inactive) | -10.2 |  | 
O=C(NC1=NCCS1)c1ccccc1Cl | 16.7% (inactive) | -14.3 |  | 
CCCNC(=O)c1ccc(N2CCC3(CC2)CC(c2cccc(Br)c2)=NO3)c(NC(=O)c2cccc(C)c2)c1 | -10.4% (inactive) | -6.01 |  | 
COc1ccc(N=C2CCS(=O)(=O)c3sccc32)cc1 | 18.8% (inactive) |  |  | 
CCOc1cc(C2C(C(=O)c3ccc(C)o3)=C(O)C(=O)N2CCc2ccccc2)ccc1O (stereo not drawn) | 16.1% (inactive) |  |  | 

SMILES | lipid storage change, negative = inhibition | cell number change [%] | Potency | outcome
COc1ccc(-c2noc(C3CCCN(C(=O)c4ccc(C)cc4)C3)n2)cc1 (stereo not drawn) | 4.74% (inactive) | 10.5 |  | 
CCN(CC)S(=O)(=O)c1cccc(NC(=O)c2ccc(SC)cc2OC)c1 |  | 22.2 |  | inactive
O=C(Nc1ccccc1)OC(CN1CCCCC1)C(F)(F)F (stereo not drawn) | 7.04% (inactive) | -2.34 |  | 
O=c1c2cnn(-c3ccccc3)c2ncn1Cc1ccco1 |  | 1.65 | 32.6 µM (active) | 
Cc1ccccc1C(=O)NNC(=O)c1ccoc1C | 13.5% (inactive) | 21.8 |  | 
Cc1cc(NC(=O)c2ccccc2F)on1 | -4.22% (inactive) | -0.938 |  | 
COc1cc(C(=O)N2CCN(C(=O)C3CC3)CC2)cc(OC)c1OC |  | 0.295 | 14.6 µM (active) | 
CCOC(=O)CSc1nc2cc(S(=O)(=O)Nc3ccccc3OC)ccc2o1 |  | -16.6 | 29.1 µM (active) | 
O=C(CNC(=O)c1ccco1)Nc1ccncc1 | 23% (inactive) |  |  | 
COc1ccc(C(=O)N/C(=C\c2cn(C)c3ccccc23)C(=O)N2CCOCC2)cc1 |  | 8.73 |  | inactive
O=c1c2ccccc2c(-c2ccccc2)nn1-c1ccccn1 | 21.9% (inactive) |  |  | 
CC(C)(C)c1ccc(C(=O)NCc2ccccc2)cc1 | -22.5% (inactive) | -10.5 |  | 
O=C(Nc1ccc(COc2ccccc2)cc1)c1cccc([N+](=O)[O-])c1 | -6.34% (inactive) | -16.9 |  | 
O=C(CSc1ccc2ccccc2n1)NCc1ccc2c(c1)OCO2 | 19.1% (inactive) | 26.9 |  | 
Cc1cc(Br)cc(C)c1NC(=O)c1ccc(C#N)cc1F | -22.4% (inactive) | 3.82 |  | 
COc1ccc(N(C)S(=O)(=O)c2cccc(C(=O)NCC(c3ccco3)N3CCCC3)c2)cc1 (stereo not drawn) | 13.3% (inactive) | 8.75 |  | 
COc1ccc(C)cc1N(CC(N)=O)S(=O)(=O)c1ccc(C)cc1 | 3.59% (inactive) | -13.9 |  | 
O=C(CN1C(=O)/C(=C/c2ccc(F)cc2)SC1=S)NC1CCS(=O)(=O)C1 (stereo not drawn) |  | -19.3 |  | inactive
CCOC(=O)N1CCN(CC(O)COc2ccccc2[N+](=O)[O-])CC1 (stereo not drawn) | 12.5% (inactive) | 10.6 |  | 
CC1NC2(C(=O)N(Cc3ccccc3)c3ccccc32)C2C(=O)N(c3ccccc3)C(=O)C12 (stereo not drawn) |  |  |  | inactive
CCCn1cc(S(=O)(=O)c2ccc(OC)cc2)c(=O)c2cc(OCC)ccc21 | -20.7% (inactive) |  |  | 
N#CCCNC(=O)Cn1c(COc2ccc(Cl)cc2)nc2ccccc21 | 15% (inactive) | 6.47 |  | 
O=C(NNC(=O)c1ccccc1F)c1ccc(Cl)c(S(=O)(=O)N2CCOCC2)c1 |  | 4.79 |  | inactive
CN1CCN(CCC(=O)Nc2ccc(F)c(F)c2)CC1 | -5.86% (inactive) | -0.365 |  | 

SMILES | lipid storage change, negative = inhibition | cell number change [%] | Potency | outcome
CCn1c(CSCc2ccc(F)cc2)nnc1SCC(=O)NCc1ccccc1 |  |  |  | inactive
O=C(Nc1nccs1)c1ccc(-c2ccc(F)cc2)o1 | 2.16% (inactive) | 0.674 |  | 
Cc1cc(C)nc(NC(C)(C)C(=O)O)n1 | -23.2% (inactive) | 0.119 |  | 
CC(=O)c1ccc(NC(=O)c2ccc(CSc3ccccc3)o2)cc1 | 15.1% (inactive) | 3.7 |  | 
Cc1ccc(-c2nnn(CC(=O)N3C(C)CCCC3C)n2)cc1 (stereo not drawn) |  | -11 | 10.3 µM (active) | 
COc1ccccc1N(CC(=O)Nc1ccc(Cc2ccncc2)cc1)S(=O)(=O)c1ccccc1 |  | 27.6 | 7.31 µM (active) | 
O=C(O)CN(c1ccccc1)C1SC(=O)NC1=O (stereo not drawn) |  | -8.43 | 7.31 µM (active) | 
COc1ccc(NS(=O)(=O)c2cccc(C(=O)NCC3(N4CCOCC4)CCCCC3)c2)cc1 | -19.7% (inactive) | 1.17 |  | 
COc1ccc(CN2CC(C(=O)NCC3CCCO3)CC2=O)cc1 (stereo not drawn) | 0.667% (inactive) | 14 |  | 
NC(=O)c1c(NC(=O)c2ccc(F)cc2Cl)sc2c1CCC2 | -6.16% (inactive) | 3.89 |  | 
COc1ccccc1CN1CC(C(=O)NC2CCOCC2)CCC1=O (stereo not drawn) | -8.12% (inactive) | 0.697 |  | 
O=C(CSc1nc(-c2ccc(F)cc2)cs1)NCCN1C(=O)CSC1=O | -7.68% (inactive) |  |  | 
COCCNC(=O)CN1CCC(NC(=O)c2ccco2)CC1 |  | -1.29 |  | inactive
C/C(=N/Nc1ncc(C(F)(F)F)cc1Cl)c1ccncc1 | -0.464% (inactive) | -2.18 |  | 
Cc1cc(N2CCOCC2)nc2cc(O)ccc12 | 4.23% (inactive) | -2.46 |  | 
CCOC(=O)C1=C(C)N=c2s/c(=C\c3ccc(OCC(=O)O)c(OC)c3)c(=O)n2C1c1ccc(OC)cc1 (stereo not drawn) | 21.8% (inactive) | 8.11 |  | 
CCn1cc([N+](=O)[O-])c(C(=O)Nc2nc(-c3ccc(C)cc3)c(C)s2)n1 |  | 18.4 | 4.61 µM (active) | 
CC(=O)NC(c1cccs1)c1cc(F)c2cccnc2c1O (stereo not drawn) |  |  | 8.4% and -17.4% | 
CCn1cc(C(=O)N(C)CC(OC)OC)c(=O)c2cc(S(=O)(=O)N3CCOCC3)ccc21 |  | 3.42 |  | inactive
CC(=O)Nc1ccc(NC(=O)COC(=O)/C=C/c2ccc3c(c2)OCO3)cc1 |  | -1.06 | 5.17 µM (active) | 
C/C=N/NC(=O)c1cc(Br)ccc1O | 9.52% (inactive) | 5.04 |  | 
CC(=O)NC(c1cccs1)c1cc(Br)c2cccnc2c1O (stereo not drawn) | 10.4% (inactive) | 16.4 |  | 
CNc1oc(C)nc1S(=O)(=O)c1ccc(C)cc1 | -9.91% (inactive) | -20.3 |  | 
CNC(=O)C1CCC(=O)N1Cc1ccccc1Cl (stereo not drawn) |  | -10.4 | 29.1 µM (active) | 

SMILES | lipid storage change, negative = inhibition | cell number change [%] | Potency | outcome
CC(C)N(C(=S)Nc1cccc(C(F)(F)F)c1)C(C)c1ccccn1 (stereo not drawn) | 0.651% (inactive) |  |  | 
COc1ccccc1NC(=O)C1CCCN(S(=O)(=O)c2ccccc2)C1 (stereo not drawn) |  | -11 | 5.8 µM (active) | 
Cc1cc(C)nc(NS(=O)(=O)c2ccc(NC(=O)COc3ccccc3F)cc2)n1 | 13.6% (inactive) | 12.7 |  | 
Cc1ccc2nc(SCC(=O)Nc3cccc(F)c3)nc(=O)n2c1 |  | 1.08 | 4.11 µM (active) | 
O=C(N[C@@H](CO)C(=O)NCc1ccccc1)c1ccc(C(F)(F)F)cc1 | 5.11% (inactive) | 23.3 |  | 
Cc1n[nH]c(=S)n1-c1ccccc1 | 0.353% (inactive) | 8.27 |  | 
CCC(C)(C)NC(=O)C(c1ccc(OC)cc1)N(C(=O)CCC(=O)Nc1cc(C)on1)C1CC1 (stereo not drawn) |  | -1.32 |  | inactive
O=C(NCC1CCCN1S(=O)(=O)c1ccccc1)C(=O)NC1CC1 (stereo not drawn) |  |  |  | inactive
CCn1c(SCC(=O)NC2CC2)nnc1C(C)Oc1ccccc1 (stereo not drawn) | 5.84% (inactive) |  |  | 
Cc1cc(S(=O)(=O)N2CCN(CC(=O)NCCc3cccs3)CC2)ccc1Br |  | -0.491 | 6.51 µM (active) | 
COc1ccccc1C(=O)COC(=O)c1ccc(Cl)nc1 | 2.34% (inactive) | -5.19 |  | 
COc1ccc(/C=C2\SC(=O)N(CCNC(=O)C3CC4C=CC3C4)C2=O)cc1 (stereo not drawn) | 22.3% (inactive) |  |  | 
Cn1cnnc1SCC(=O)N1c2ccccc2-c2c(ssc2=S)C1(C)C | 10.2% (inactive) | 1.3 |  | 
COCCNC(=O)C(OC(=O)c1cc2oc(C)cc2n1C)C(C)C (stereo not drawn) | -24.2% (inactive) | 9.13 |  | 
COc1cccc2cc(C(=O)N3CCN(c4ccc(C)cc4C)CC3)c(=O)oc12 |  | 12.9 |  | inactive
CCCCn1c(=O)[nH]c(=O)c2c1nc(-c1cc(Br)c(OCC)c(OC)c1)n2C | -29.7% (inactive) | 15 |  | 
c1ccc(-n2nnnc2CN2CCOCC2)cc1 | -2.17% (inactive) | -7 |  | 
Fc1ccc(F)c(CN2CCN(c3ncccn3)CC2)c1 | 16.3% (inactive) | -0.405 |  | 
O=C1CC(c2ccco2)CC(O)=C1C=Nc1cc(Cl)cc(Cl)c1 (stereo not drawn) |  | 13.6 | 25.9 µM (active) | 
CCOC(=O)c1cc(C(=O)NN)c(=O)[nH]c1C | -8.78% (inactive) | -9.94 |  | 
COc1cccc(-c2cc(C(=O)Nc3cccnc3)c3ccccc3n2)c1 |  |  | 8.2 µM (active) | 
Cc1cc2c3c(ccc(C)c3n1)N=CN2c1ccccc1 |  |  |  | inactive
O=C(NCCCN1CCOCC1)c1sc2cc(Cl)ccc2c1Cl | 28.1% (inactive) | 0.814 |  | 
COc1cccc(C(c2c(NC(=O)c3ccco3)sc(C)c2C)N2CCOCC2)c1 (stereo not drawn) |  | -13.8 | 20.6 µM (active) | 
